Compound activity from PubChem BioAssay.
MEKK2 WT-MEK5: raises or lowers MEK5 binding to wildtype human MEKK2 PB1 domain. binding response (% of control), % at 10 µM. Q9Y2U5. bead flow cytometry, Alexa488-MEK5 binding to MEKK2 WT; actives lie on both sides. 290,000 tested, 1.1% active; in the data active means binding response below about 67% or above about 130%
Mot1-301 SUMO: SUMOylation pathway inhibition by Mot1-301 growth rescue. S. cerevisiae Mot1-301 growth rescue, ATP luminescence, 38.5C; percent above DMSO median, 100 means doubled. growth rescue, % at 18.8 µM. 320,000 tested, 1% active. AID 2716;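 active means every valid replicate shows activation above 250% relative to neutral control wells; inactive means the rest, any valid replicate at or below 250%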
MEKK2 mut-MEK5: signal of MEK5 binding to mutant human MEKK2 PB1 domain; bead flow cytometry, Alexa488-MEK5 binding to MEKK2 mutant; percent response, % at 10 µM; 290,000 tested, 0.35% active; AID 1530; in the data active means percent response above about 24%, passing the limit was not always enough
CHT PAM: allosterically activates the human high affinity choline transporter; CHT-expressing cells, membrane potential dye, choline EC20; active compounds read high; LV-AA mutant CHT in HEK293 cells; B-score at 10 µM; 310,000 tested, 0.49% active; AID 488977;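 active means initial fluorescence not abnormally high and integrated response B-score, plate-corrected, over 3 SD above library mean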
Target sequence (Q9GZV3 whole entry, looked up): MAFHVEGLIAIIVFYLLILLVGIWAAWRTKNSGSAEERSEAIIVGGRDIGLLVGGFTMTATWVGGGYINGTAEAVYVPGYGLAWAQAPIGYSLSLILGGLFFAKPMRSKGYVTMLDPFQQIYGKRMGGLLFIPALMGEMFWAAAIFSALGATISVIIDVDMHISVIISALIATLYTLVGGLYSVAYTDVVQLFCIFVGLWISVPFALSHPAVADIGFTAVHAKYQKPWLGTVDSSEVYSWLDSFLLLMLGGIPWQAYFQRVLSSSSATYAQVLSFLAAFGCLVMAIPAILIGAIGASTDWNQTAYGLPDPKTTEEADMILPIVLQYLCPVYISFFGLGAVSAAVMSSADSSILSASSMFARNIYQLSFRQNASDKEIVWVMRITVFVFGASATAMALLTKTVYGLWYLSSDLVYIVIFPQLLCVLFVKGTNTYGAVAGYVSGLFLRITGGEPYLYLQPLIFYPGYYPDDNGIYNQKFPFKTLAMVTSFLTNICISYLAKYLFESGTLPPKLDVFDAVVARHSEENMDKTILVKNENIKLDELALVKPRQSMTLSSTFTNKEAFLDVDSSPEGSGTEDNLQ
MEKK3 PB1 HTS: MEKK3-MEK5 PB1 interaction, increase or decrease; bead-based flow cytometry, Alexa488-MEK5 binding to MEKK3; actives lie on both sides; 0 = blocked by unlabeled MEK5, 100 = vehicle; binding response (% of control), % at 10 µM; 290,000 tested, 1.4% active; AID 1529;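 active means binding response more than 3 SD above or below the average of its plate-row segment, actives on both sides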;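 further: Alexa488 bead fluorescence after subtracting the streptavidin-only scavenger bead signal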
CHT block: inhibitors of human choline transporter CHT; 310,000 tested, 0.86% active; B-score at 10 µM; AID 488975; CHT-expressing cells, membrane potential dye, choline response; active compounds read low; Q9GZV3;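 active means B-score over 3 SD under the library average, and starting fluorescence ratio not unusually high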;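 further: choline stimulus applied at its EC90 after an EC20 pre-addition; B-score computed on integrated fluorescence ratio after choline addition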
MEKK2wt confirm: raises or lowers MEK5 binding to wildtype human MEKK2, retest; shares compounds with MEKK3 PB1 HTS; bead flow cytometry, Alexa488-MEK5 binding to MEKK2 WT; actives lie on both sides; binding response (% of control), % at 10 µM; 5,900 tested, 2.4% active; AID 1892; in the data active means binding response below about 16% or above about 210%; inactive means in between
MEKK2mut confirm: signal of MEK5 binding to mutant human MEKK2, retest; shares compounds with MEKK3 PB1 HTS; 5,900 tested, 2% active; bead flow cytometry, Alexa488-MEK5 binding to MEKK2 mutant; percent response, % at 10 µM; in the data active means percent response mostly above about 71%, no sharp cut-off; inactive means mostly below about 38%;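 further: higher means compound restores mutant binding toward wildtype level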
MEKK3 confirm: MEKK3-MEK5 PB1 inhibition, single concentration confirmation; shares compounds with MEKK3 PB1 HTS; bead flow cytometry, Alexa488-MEK5 binding to MEKK3; active compounds read low; binding response (% of control), % at 10 µM; 5,900 tested, 1.8% active; AID 1894;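 active means binding response below 72% of control, or above a set upper limit, though filed actives all read lower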;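 further: lower values mean stronger disruption of MEK5 binding to MEKK3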
Of the large screens only hits and unclear results are named; the others gave an inactive call (follow-up assays come after a bar, where shown); [ ] = remark or other dose. Hits are enriched below; roughly 4.1% of the tested compounds scored in any of these assays.

C#CCOCCOCCOCCNc1nc(N2CCN(C(=O)[C@H](CCCCN)n3cc([C@@H](N)CO)nn3)CC2)nc(N2CCN(C(=O)[C@H](Cc3cc4ccccc4[nH]3)n3cc([C@@H](N)CC(C)C)nn3)CC2)n1	MEKK2 WT-MEK5 195.0, MEKK2 mut-MEK5 67.0 | MEKK2wt confirm inactive | MEKK2mut confirm inactive | MEKK3 confirm inactive
N=c1n(CCN2CCCC2)c2ccccc2n1CC(O)c1ccc(Cl)c(Cl)c1 (stereo not drawn)	MEKK2 WT-MEK5 152
Cc1ccc(S(=O)(=O)N2CCN(C(=O)CN3C(=O)c4ccc([N+](=O)[O-])cc4C3=O)CC2)cc1C	none (no result: MEKK2 WT-MEK5, MEKK2 mut-MEK5, CHT PAM, MEKK3 PB1 HTS, CHT block)
Nc1cc(S(=O)(=O)Nc2cc(Cl)ccc2Cl)ccc1N1CCCC1	MEKK2 WT-MEK5 40[inhibitor], MEKK3 PB1 HTS 36[inhibitor] | MEKK2wt confirm inactive | MEKK2mut confirm inactive | MEKK3 confirm inactive
CC1CCC(C(C)C)C(OC(=O)COC(=O)c2ccc(N)cc2)C1 (stereo not drawn)	none
COc1cccc2sc(N(CCCN(C)C)C(=O)c3sc4ccccc4c3Cl)nc12	MEKK2 WT-MEK5 211, MEKK2 mut-MEK5 63 | MEKK2wt confirm inactive | MEKK2mut confirm inactive | MEKK3 confirm inactive
CC(C)CCNC(=O)CN(C(=O)CCC(=O)Nc1nccs1)c1ccc2c(c1)OCCO2	none
CCOC(=O)N1CCN(C(=O)c2ccc(Cn3c(=S)[nH]c4ccc(Br)cc4c3=O)cc2)CC1	none
CCCCCCc1cc2cc(-c3nnc(-c4ccccc4OC)o3)c(=O)oc2cc1O	none
CCNC(=O)/C(C#N)=C/c1c(N2CCN(c3cccc(Cl)c3)CC2)nc2c(C)cccn2c1=O	none
CCN(CC)S(=O)(=O)c1cc(C(=O)OCC(=O)Nc2cccc(C)c2C)ccc1F	MEKK3 PB1 HTS 129 | MEKK2wt confirm inactive | MEKK2mut confirm inactive | MEKK3 confirm inactive
COC(=O)/C(=C\C=C\c1ccccc1)NC(=O)c1ccccc1	none
CCOC(=O)CNC(=O)CSc1nnc(Cn2cnc3ccccc32)n1C	MEKK3 PB1 HTS 126 | MEKK2wt confirm inactive | MEKK2mut confirm inactive | MEKK3 confirm inactive
O=C(CCN1CCCCC1=O)NC1CCCc2c1cnn2-c1ccccc1F (stereo not drawn)	none
Cc1c(C(=O)NCCSCc2c(F)cccc2Cl)cnn1-c1ccc(Cl)cc1	MEKK3 PB1 HTS 129 | MEKK2wt confirm inactive | MEKK2mut confirm inactive | MEKK3 confirm inactive
Cc1nn(-c2ccccc2)c2c1C1(C(=O)N3c4c(cccc41)C(C)CC3(C)C)C(C#N)=C(N)O2 (stereo not drawn)	none
COc1ccc(/C(C)=N/NC2=NCCN2)cc1Cl	none
CN(C)CCCN(C(=O)c1ccc(N2C(=O)CCC2=O)cc1)c1nc2c(F)cccc2s1	none
COc1cc2c(cc1OC)CN(C(=O)c1sc(-c3cnccn3)nc1C)CC2	none
CC1(C)CC(=O)c2cc(OCC(=O)NCCCN3CCN(c4ccc(F)cc4)CC3)ccc2O1	MEKK2 WT-MEK5 144 | MEKK2wt confirm inactive | MEKK2mut confirm inactive | MEKK3 confirm inactive
Cc1cc(N/N=C/c2ccc(N(C)C)cc2)nc(NCc2ccccc2)n1	MEKK2 WT-MEK5 229, MEKK2 mut-MEK5 75 | MEKK2wt confirm 247 | MEKK2mut confirm 89 | MEKK3 confirm inactive
COc1cc(C(=O)NCCC(=O)NCCN2CCCCCC2)cc(OC)c1OC	MEKK2 WT-MEK5 143 | MEKK2wt confirm inactive | MEKK2mut confirm inactive | MEKK3 confirm inactive
Cc1ccc(-n2cc(CN3CCC(CO)(Cc4cccc(C(F)(F)F)c4)CC3)cn2)cc1	MEKK2 WT-MEK5 227, MEKK2 mut-MEK5 123 | MEKK2wt confirm inactive | MEKK2mut confirm inactive | MEKK3 confirm inactive
Oc1c(Cl)cc(Cl)cc1Sc1cc(Cl)cc(Cl)c1O	Mot1-301 SUMO 282
O=C(N/N=C/c1c(O)n(-c2ccccc2Cl)c(=O)c2ccccc12)C1COc2ccccc2O1 (stereo not drawn)	MEKK3 PB1 HTS 137 | MEKK2wt confirm inactive | MEKK2mut confirm inactive | MEKK3 confirm inactive
